Key:
Assay in all cases: DAPPL (digital affinity profiling via proximity ligation, sequencing); 10 mM Tris-HCl pH 7.5, 50 mM NaCl, 1 mM DTT, 4% glycerol, room temperature, 30 min; GST-TFs on glutathione beads, 16-mer random dsDNA library, 0.1% formaldehyde crosslink after washing; high values mean tight binding
Conditions in all cases: protein: recombinant; tags: N-terminal GST; dsDNA, one strand shown
[1] = target: T1, GABPA (Homo sapiens, UniProt Q06546 1-454)
T1 sequence: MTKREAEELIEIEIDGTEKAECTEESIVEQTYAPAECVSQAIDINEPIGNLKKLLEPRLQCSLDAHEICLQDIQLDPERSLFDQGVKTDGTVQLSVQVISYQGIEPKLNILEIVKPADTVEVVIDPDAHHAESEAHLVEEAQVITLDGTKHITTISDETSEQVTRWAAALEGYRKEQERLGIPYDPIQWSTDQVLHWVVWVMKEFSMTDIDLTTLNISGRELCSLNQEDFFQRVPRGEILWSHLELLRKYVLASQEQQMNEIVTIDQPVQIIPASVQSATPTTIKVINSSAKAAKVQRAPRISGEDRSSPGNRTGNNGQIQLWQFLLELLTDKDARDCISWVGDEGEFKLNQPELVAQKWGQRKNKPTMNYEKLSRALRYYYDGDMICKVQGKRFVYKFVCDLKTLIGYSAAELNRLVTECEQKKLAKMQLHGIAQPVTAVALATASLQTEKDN
Outline: (§1)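 A tag-only sample was pooled with DNA-barcoded human transcription factors that had been expressed in yeast as GST fusions and captured on glutathione beads. The pools were incubated for 30 min at room temperature with 200 nmole of a random double-stranded 16-mer DNA library in Tris/NaCl/DTT/glycerol buffer, then washed, crosslinked with 0.1% formaldehyde, proximity-ligated (BsaI/T4 ligase, 1 h, 37 °C), PCR-amplified and sequenced on an Illumina NextSeq500. Binding signal is each hexamer's read frequency for a factor divided by its frequency for the tag-only sample.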

[2] = target: T2, EHF (Homo sapiens, UniProt Q9NZC4 1-300)
T2 sequence: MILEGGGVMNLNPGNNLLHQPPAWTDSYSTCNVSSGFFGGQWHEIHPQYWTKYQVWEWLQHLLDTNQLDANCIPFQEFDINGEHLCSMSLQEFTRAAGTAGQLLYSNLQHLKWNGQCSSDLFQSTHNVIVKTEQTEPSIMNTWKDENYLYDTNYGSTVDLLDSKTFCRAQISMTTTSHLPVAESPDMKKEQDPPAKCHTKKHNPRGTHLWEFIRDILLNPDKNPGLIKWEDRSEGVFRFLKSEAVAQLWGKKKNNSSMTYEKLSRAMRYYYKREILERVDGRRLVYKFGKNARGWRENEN
Outline: as §1

[3] = target: ETV5 (Homo sapiens, UniProt P41161 1-510)
Outline: as §1

[4] = target: ELF4 (Homo sapiens, UniProt Q99607 1-663)
Outline: as §1

[5] = target: T3, ELK4 (Homo sapiens, UniProt P28324-2 1-405)
T3 sequence: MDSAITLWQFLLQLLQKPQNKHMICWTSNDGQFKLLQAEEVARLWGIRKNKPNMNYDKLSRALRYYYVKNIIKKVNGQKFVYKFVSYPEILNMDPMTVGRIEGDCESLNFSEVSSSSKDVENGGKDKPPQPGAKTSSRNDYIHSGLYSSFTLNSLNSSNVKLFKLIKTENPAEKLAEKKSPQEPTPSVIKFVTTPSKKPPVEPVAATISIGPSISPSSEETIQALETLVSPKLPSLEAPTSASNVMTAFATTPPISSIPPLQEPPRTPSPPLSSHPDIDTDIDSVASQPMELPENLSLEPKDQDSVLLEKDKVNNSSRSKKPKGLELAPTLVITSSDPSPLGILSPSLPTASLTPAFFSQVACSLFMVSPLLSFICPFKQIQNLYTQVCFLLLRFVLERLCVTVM
Outline: as §1

[6] = target: T4, ETV2 (Homo sapiens, UniProt O00321 1-342)
T4 sequence: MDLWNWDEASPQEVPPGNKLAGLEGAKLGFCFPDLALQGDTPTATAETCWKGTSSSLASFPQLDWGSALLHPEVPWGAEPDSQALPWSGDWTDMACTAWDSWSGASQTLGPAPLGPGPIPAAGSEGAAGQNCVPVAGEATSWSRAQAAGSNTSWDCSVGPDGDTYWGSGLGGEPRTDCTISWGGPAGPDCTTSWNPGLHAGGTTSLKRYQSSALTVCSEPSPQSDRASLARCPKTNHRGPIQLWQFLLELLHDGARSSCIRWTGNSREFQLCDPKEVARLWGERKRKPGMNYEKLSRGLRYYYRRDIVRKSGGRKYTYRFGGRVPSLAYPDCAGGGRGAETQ
Outline: as §1

[7] = target: T5, ELF3 (Homo sapiens, UniProt P78545 1-371)
T5 sequence: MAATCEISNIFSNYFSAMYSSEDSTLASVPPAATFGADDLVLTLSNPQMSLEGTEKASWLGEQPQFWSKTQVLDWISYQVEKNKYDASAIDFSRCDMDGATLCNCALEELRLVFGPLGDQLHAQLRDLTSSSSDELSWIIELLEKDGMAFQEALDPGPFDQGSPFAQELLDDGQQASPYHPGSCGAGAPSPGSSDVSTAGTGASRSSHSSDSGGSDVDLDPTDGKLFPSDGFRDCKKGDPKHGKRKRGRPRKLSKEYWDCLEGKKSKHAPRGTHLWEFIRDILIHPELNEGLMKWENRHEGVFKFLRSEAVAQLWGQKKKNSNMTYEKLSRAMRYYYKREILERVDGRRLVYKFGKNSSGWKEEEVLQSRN
Outline: as §1

[8] = target: ETV1 (Homo sapiens, UniProt P50549 1-477)
Outline: as §1

[9] = target: T6, ERF (Homo sapiens, UniProt P50548 1-548)
T6 sequence: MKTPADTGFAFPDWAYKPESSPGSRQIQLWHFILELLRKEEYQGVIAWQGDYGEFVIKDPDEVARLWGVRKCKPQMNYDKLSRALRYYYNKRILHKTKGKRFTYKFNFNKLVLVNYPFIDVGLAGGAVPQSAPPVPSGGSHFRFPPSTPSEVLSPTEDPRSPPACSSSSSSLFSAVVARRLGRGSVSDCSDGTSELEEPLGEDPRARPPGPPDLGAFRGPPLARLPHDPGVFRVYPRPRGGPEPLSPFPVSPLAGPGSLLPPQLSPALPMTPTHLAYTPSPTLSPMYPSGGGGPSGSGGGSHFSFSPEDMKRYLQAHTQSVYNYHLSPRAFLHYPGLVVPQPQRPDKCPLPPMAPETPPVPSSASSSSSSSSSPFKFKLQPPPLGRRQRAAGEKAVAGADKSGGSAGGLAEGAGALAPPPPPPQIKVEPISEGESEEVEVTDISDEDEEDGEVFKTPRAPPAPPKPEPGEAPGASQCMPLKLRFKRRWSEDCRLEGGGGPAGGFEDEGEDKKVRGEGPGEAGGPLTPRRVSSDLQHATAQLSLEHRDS
Outline: as §1

[10] = target: T7, ETV7 (Homo sapiens, UniProt Q9Y603 1-341)
T7 sequence: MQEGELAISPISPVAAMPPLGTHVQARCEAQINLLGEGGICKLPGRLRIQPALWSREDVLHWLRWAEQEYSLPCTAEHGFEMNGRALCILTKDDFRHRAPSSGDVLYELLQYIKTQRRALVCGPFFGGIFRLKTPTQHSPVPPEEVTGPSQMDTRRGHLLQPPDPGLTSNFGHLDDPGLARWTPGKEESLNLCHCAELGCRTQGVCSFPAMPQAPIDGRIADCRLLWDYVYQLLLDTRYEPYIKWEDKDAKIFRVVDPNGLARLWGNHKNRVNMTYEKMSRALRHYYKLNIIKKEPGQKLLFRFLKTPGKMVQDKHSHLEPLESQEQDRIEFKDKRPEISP
Outline: as §1

[11] = target: T8, ETV3 (Homo sapiens, UniProt P41162-2 1-143)
T8 sequence: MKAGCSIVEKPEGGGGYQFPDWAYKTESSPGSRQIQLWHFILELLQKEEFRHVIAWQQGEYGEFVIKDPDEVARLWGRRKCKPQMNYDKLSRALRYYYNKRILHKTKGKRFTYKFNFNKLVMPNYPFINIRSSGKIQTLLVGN
Outline: as §1

[12] = target: ETV6 (Homo sapiens, UniProt P41212 1-452)
Outline: as §1

[13] = target: ELF1 (Homo sapiens, UniProt P32519 1-619)
Outline: as §1

[14] = target: SPIB (Homo sapiens, UniProt Q01892 1-262)
Outline: as §1

[15] = target: T9, FEV (Homo sapiens, UniProt Q99581 1-238)
T9 sequence: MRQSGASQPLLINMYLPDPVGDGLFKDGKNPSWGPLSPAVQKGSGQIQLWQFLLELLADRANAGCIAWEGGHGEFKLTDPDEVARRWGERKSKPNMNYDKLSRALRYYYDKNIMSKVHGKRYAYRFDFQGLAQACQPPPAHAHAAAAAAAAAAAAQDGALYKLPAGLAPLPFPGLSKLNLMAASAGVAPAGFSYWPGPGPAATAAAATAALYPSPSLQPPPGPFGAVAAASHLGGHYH
Outline: as §1

[16] = target: T10, SPDEF (Homo sapiens, UniProt O95238 1-335)
T10 sequence: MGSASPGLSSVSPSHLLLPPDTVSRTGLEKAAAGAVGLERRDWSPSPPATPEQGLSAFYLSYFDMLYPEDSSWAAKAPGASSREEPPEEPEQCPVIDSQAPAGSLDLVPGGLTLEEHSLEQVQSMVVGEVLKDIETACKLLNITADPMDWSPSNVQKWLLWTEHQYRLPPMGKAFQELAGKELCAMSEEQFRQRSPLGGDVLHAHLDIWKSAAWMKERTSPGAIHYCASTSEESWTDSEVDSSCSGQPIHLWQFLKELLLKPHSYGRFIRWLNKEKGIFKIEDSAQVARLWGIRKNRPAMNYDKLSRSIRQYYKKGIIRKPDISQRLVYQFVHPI
Outline: as §1

Sequence of ETV6 (P41212 whole entry): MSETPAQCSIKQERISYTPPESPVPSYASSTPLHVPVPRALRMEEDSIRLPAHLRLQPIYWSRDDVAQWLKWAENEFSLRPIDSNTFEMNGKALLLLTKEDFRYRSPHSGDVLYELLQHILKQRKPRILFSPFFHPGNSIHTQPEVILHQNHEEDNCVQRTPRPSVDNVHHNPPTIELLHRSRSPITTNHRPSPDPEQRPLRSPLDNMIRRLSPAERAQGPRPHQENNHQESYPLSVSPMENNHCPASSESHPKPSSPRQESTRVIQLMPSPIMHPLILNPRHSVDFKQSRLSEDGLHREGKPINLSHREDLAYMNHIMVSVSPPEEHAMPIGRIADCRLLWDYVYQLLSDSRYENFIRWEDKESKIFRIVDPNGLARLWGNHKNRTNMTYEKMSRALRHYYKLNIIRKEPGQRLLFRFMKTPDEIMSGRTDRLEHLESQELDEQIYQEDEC
Sequence of ETV5 (P41161 whole entry): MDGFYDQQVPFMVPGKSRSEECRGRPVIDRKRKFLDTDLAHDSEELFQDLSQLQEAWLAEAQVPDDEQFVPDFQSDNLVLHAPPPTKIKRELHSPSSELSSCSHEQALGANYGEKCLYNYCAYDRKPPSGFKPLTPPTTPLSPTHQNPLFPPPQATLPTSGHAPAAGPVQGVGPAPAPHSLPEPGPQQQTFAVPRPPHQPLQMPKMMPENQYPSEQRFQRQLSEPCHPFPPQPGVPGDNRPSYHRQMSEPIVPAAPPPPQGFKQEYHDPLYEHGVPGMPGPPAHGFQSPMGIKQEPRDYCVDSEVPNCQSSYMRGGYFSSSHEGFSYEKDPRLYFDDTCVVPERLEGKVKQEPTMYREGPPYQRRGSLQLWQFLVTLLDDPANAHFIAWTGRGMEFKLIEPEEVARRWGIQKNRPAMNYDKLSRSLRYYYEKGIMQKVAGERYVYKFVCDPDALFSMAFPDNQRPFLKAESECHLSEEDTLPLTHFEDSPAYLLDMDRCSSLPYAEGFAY
Sequence of ELF1 (P32519 whole entry): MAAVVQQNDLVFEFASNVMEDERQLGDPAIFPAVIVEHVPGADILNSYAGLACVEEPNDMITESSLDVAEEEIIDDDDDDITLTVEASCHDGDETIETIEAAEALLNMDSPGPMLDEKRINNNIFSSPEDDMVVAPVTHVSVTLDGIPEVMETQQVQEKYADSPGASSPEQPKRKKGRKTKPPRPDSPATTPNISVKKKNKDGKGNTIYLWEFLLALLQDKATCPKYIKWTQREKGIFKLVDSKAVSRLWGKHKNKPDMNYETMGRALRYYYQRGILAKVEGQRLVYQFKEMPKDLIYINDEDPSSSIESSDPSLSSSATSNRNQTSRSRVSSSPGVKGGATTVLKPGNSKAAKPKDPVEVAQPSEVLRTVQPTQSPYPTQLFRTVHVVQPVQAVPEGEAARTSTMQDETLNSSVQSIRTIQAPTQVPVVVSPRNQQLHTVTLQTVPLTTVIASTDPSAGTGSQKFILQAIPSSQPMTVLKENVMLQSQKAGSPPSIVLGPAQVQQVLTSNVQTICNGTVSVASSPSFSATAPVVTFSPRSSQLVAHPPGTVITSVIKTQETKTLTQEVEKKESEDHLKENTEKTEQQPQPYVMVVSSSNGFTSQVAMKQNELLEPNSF
Sequence of ETV1 (P50549 whole entry): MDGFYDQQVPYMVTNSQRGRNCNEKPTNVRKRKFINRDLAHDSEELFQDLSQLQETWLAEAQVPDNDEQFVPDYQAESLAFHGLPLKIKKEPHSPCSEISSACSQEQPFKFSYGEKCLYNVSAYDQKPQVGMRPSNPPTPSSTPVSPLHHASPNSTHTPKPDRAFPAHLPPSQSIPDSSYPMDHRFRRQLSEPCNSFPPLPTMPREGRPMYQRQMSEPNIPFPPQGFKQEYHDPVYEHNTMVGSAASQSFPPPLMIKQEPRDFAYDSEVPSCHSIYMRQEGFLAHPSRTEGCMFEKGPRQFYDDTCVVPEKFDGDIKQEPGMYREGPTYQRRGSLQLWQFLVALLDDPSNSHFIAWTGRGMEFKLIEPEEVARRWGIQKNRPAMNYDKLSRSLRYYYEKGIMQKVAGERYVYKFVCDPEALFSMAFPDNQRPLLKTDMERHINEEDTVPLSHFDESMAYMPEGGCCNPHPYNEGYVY
Sequence of SPIB (Q01892 whole entry): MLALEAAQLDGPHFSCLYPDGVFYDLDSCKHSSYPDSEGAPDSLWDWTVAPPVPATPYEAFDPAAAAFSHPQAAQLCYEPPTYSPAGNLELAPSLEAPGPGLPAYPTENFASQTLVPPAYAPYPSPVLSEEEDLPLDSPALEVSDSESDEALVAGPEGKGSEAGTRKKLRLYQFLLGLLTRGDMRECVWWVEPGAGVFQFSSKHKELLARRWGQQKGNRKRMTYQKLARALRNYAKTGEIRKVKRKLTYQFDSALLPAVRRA
Sequence of ELF4 (Q99607 whole entry): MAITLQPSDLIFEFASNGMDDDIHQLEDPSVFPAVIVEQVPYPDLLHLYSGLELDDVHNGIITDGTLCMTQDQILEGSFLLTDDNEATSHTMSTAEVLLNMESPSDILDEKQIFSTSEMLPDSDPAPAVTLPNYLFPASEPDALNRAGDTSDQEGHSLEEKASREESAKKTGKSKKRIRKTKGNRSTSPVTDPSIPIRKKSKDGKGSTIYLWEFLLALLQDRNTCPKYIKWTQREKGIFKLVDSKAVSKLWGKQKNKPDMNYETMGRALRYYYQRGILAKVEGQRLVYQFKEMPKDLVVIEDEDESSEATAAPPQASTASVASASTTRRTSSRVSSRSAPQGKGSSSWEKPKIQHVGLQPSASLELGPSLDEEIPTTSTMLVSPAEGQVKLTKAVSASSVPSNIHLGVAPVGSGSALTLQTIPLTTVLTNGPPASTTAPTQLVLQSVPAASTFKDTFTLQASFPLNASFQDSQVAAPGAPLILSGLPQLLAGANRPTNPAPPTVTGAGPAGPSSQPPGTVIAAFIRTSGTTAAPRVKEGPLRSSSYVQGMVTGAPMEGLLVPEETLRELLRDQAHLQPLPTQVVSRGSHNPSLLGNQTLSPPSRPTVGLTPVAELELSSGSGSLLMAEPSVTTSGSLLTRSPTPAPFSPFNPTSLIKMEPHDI

Sequence | binding signal [1] | binding signal [2] | binding signal [3] | binding signal [4] | binding signal [5] | binding signal [6] | binding signal [7] | binding signal [8] | binding signal [9] | binding signal [10] | binding signal [11] | binding signal [12] | binding signal [13] | binding signal [14] | binding signal [15] | binding signal [16]
AGAAGT | 1.05 fold enrichment (6-mer frequency, TF over GST control) | 1.06 fold enrichment (6-mer frequency, TF over GST control) | 1.09 fold enrichment (6-mer frequency, TF over GST control) | 1.06 fold enrichment (6-mer frequency, TF over GST control) | 1.16 fold enrichment (6-mer frequency, TF over GST control) | 1.03 fold enrichment (6-mer frequency, TF over GST control) | 1.05 fold enrichment (6-mer frequency, TF over GST control) | 1.05 fold enrichment (6-mer frequency, TF over GST control) | 1.05 fold enrichment (6-mer frequency, TF over GST control) | 1.13 fold enrichment (6-mer frequency, TF over GST control) | 1.01 fold enrichment (6-mer frequency, TF over GST control) | 1.07 fold enrichment (6-mer frequency, TF over GST control) | – | – | – | –
CGGTTA | 1.01 fold enrichment (6-mer frequency, TF over GST control) | 1.02 fold enrichment (6-mer frequency, TF over GST control) | 1.05 fold enrichment (6-mer frequency, TF over GST control) | – | – | 1.06 fold enrichment (6-mer frequency, TF over GST control) | 1 fold enrichment (6-mer frequency, TF over GST control) | – | – | 1 fold enrichment (6-mer frequency, TF over GST control) | – | 1.09 fold enrichment (6-mer frequency, TF over GST control) | 1 fold enrichment (6-mer frequency, TF over GST control) | 1.02 fold enrichment (6-mer frequency, TF over GST control) | 1.04 fold enrichment (6-mer frequency, TF over GST control) | 1.15 fold enrichment (6-mer frequency, TF over GST control)
